From PubChem
HPGD block = qHTS Assay for Inhibitors of HPGD (15-Hydroxyprostaglandin Dehydrogenase); purified HPGD, NADH fluorescence kinetic, PGE2 substrate; Potency, µM, inactives show at the top dose activity change, negative = inhibition, most hits filed as inhibitors; hit rate 4.3% among 150,000; AID 894, 2007; 15-hydroxyprostaglandin dehydrogenase [NAD(+)] (Homo sapiens), P15428
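20 nM HPGD preincubated 15 min at room temperature with compound in 50 mM Tris-HCl pH 8, 0.01% Tween 20. Started with 1 mM NAD+ and 30 uM prostaglandin E2; NADH fluorescence (360/450 nm) read 5 times over 30-s intervals, last minus first.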
ALDH1A1 block = qHTS Assay for Inhibitors of Aldehyde Dehydrogenase 1 (ALDH1A1); hit rate 7.3% among 220,000; Potency, µM (titrated, usually from 75.3 µM), for the others: at the highest dose activity, negative = inhibition, usual class: inhibitors; Purified ALDH1A1, NADH fluorescence, propionaldehyde substrate; AID 1030, 2008;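 further: plate controls were no enzyme wells and a reference inhibitor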
Target sequence (P00352 whole entry, looked up): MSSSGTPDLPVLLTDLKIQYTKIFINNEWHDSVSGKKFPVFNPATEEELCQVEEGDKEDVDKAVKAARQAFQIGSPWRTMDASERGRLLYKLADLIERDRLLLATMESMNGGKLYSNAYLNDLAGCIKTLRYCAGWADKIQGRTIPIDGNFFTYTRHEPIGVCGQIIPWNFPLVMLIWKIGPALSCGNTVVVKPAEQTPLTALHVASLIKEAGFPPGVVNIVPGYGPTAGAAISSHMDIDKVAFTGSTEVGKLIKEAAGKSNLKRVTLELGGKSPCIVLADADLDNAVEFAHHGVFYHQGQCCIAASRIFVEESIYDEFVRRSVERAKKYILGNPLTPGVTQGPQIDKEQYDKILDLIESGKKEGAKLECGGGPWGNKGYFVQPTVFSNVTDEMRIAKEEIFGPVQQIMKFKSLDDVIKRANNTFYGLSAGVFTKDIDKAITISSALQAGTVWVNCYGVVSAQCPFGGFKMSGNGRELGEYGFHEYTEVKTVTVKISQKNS
Tau fibril FP = qHTS for Inhibitors of Tau Fibril Formation, Fluorescence Polarization | Potency, µM (titrated, usually from 57.7 µM), for inactives: at the highest dose activity, negative = inhibition, usual class: inhibitors | Microtubule-associated protein tau (Homo sapiens), P10636 | AID 1468, 2008 | K18 P301L tau heparin fibrillization, Alexa594 FP, 6 h | hit rate 0.39% among 280,000; active means well fitted curve in the direction sought with a large enough effect; inconclusive means small, poorly fitted or top-dose-only effect, or another doubt; inactive means no such curve, though single readings can be large; an effect the other way counts as inactive or inconclusive; further: nearly all actives have a fitted effect of over 55% in size
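Compound effects on tau fibrillization are measured by Alexa 594 fluorescence polarization (ex 555, em 632 nm). K18 P301L tau is used at 15 uM with 0.24 uM labeled tracer, and 20 uM heparin induces aggregation over 6 hr at 37 C.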
Tau ThT inhib = qHTS for Inhibitors of Tau Fibril Formation, Thioflavin T Binding; Microtubule-associated protein tau (Homo sapiens), P10636; recombinant tau K18 P301L, heparin-induced fibrillization, ThT fluorescence; Potency, µM (titrated, usually from 57.4 µM), for inactives: at the highest dose activity, negative = inhibition, actives largely listed as inhibitors; hit rate 2.1% among 270,000; AID 1460, 2008; active means well fitted curve in the direction sought with a large enough effect; inconclusive means small, poorly fitted or top-dose-only effect, or another doubt; inactive means no such curve, though single readings can be large; an effect the other way counts as inactive or inconclusive; further: nearly all actives have a fitted effect of over 55% in size
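In this qHTS, human K18 P301L tau is incubated with compound and heparin for 6 hr at 37 C, and Thioflavin T fluorescence then reports fibril load.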
Tau fluor cs = Counterscreen qHTS for Inhibitors of Tau Fibril Formation, Fluorescence Polarization; tau K18 P301L (four-repeat tau fragment) Alexa594 fluorescence, heparin fibrillization; Potency, µM (highest dose often 57.7 µM), inactives show top-dose activity change, negative = decrease; hit rate 0.93% among 280,000; AID 1463, 2008; active means well fitted curve in the direction sought with a large enough effect; inconclusive means small, poorly fitted or top-dose-only effect, or another doubt; inactive means no such curve, though single readings can be large; an effect the other way counts as inactive or inconclusive; further: nearly all actives have a fitted effect of over 55% in size
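Human K18 P301L tau (15 uM unlabeled plus 0.24 uM Alexa 594-labeled, final) in 100 mM sodium acetate pH 7 was mixed with compound and 20 uM heparin and incubated 6 hr at 37 C.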
KDM4E inh = qHTS Assay for Inhibitors of Human Jumonji Domain Containing 2E (JMJD2E); JMJD2E catalytic domain, FDH-coupled NADH fluorescence (FDH is formaldehyde dehydrogenase); Potency, µM (doses to about 57.1 µM), inactives show at the highest dose activity change, negative = inhibition, usual class: inhibitors; hit rate 1.6% among 230,000; AID 2147, 2009;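 further: 0% = wells with enzyme and -100% = buffer wells without enzyme; nearly all actives have a fitted effect of over 50% in size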
Numbers without * were called inactive; ? = inconclusive; . = no result given; [ ] = remark or other dose. Compounds with a hit are over-represented: about 9.9% of the library has one in this group of screens. Unless noted, the call rests on the fitted dose curve; in most records, active means well fitted inhibition curve with a large enough effect (not every such curve was filed as active); inconclusive means small, poorly fitted or top-dose-only effect, or another doubt; inactive means no such curve, though single readings can be large or run the other way. Unless noted, on the % scale 0 is the no-effect control and ±100 the full control effect; potency means the concentration at half of the fitted maximal effect.

SMILES	HPGD block	ALDH1A1 block	Tau fibril FP	Tau ThT inhib	Tau fluor cs	KDM4E inh
COc1ccc(/C=C(\C#N)C(N)=O)cc1OC	-4%	-7%[13.5 µM]	.	.	.	.
Cc1cccc(N(CC(=O)N(C)Cc2ccccc2)S(=O)(=O)c2ccccc2)c1C	.	.	1%	-17%	-12%	.
Clc1ccccc1Nc1ncnc2c1nnn2Cc1ccccc1	22µM*	?	4%	7%	-13%	-14%
O=C1CCc2ccccc2N1	.	.	3%	3%	2%	-3%
Cc1ccc(C)c(CN2CCC(CNC(=O)C(CC(C)C)N3Cc4ccccc4C3=O)CC2)c1 (stereo not given)	.	.	2%	6%	3%	.
CCCOc1ccc(-c2cccc(NS(=O)(=O)c3cccs3)c2)nn1	.	.	8%	-8%	-14%	.
COc1cc(NS(=O)(=O)c2ccc(NC(=S)NC(=O)C3CCCC3)cc2)nc(OC)n1	-19%	25µM*	-7%	-10%	-8%	4%
CCOc1ccccc1C1C(C(=O)Nc2ccccc2)=C(C)Nc2nc(-c3ccccc3)nn21 (stereo not given)	.	.	-6%	-15%	?	.
Cc1ccc(C(=O)CSc2nnnn2-c2ccccc2)o1	.	3.5µM*	6%	-5%	-3%	3%
N#C/C(=C\c1ccc(-c2ccccc2)o1)C(=O)Nn1cnnc1	16µM*	-2%	9%	?	1%	3%
Cc1cc(O)c(C=O)c2c1C(=O)Oc1c(COC(=O)/C=C/C(=O)O)c(O)c(C(=O)O)c(C)c1O2	1.4µM*	4.5µM*	3.5µM*	8.9µM*	-33%	?
CC1=C(C(=O)OCc2ccccc2)C(c2ccsc2)C(C#N)=C(N)O1 (stereo not given)	-29%	?	?	-7%	-29%	-14%
O=C(NCc1ccccn1)C(=O)N/N=C/c1ccccc1O	.	.	?	-7%	-6%	6.3µM*
O=C(NCCc1csc2nc(-c3ccc(F)cc3)nn12)c1ccco1	.	.	-5%	-2%	-3%	.
COc1ccc(/C=C2/C(=O)N(c3nc4ccccc4s3)N=C2CSc2ccc(Cl)cc2)cc1	14µM*	?	-12%	?	?	?
O=C1CC(c2ccccc2)=Nc2ccccc2N1	-10%	?	-7%	-2%	-6%	5%
